The values below come from PubChem BioAssay AID1063 (University of Pittsburgh Molecular Library Screening Center, 2008).

In all, about 200,000 compounds went through this assay and about 18,000 (9%) were called active. The entries come from a sample that favours actives as a whole. Unmarked numbers belong to inactive results. No stated cut-off is given here; in the data, active means inhibition above about 50%; inactive means the rest.

The assay in a line: Leishmania major promastigote growth inhibition, primary screen (AID 1063).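 Further: promastigotes grown with compound for 44 hours at 28 °C.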 The settings on record: Leishmania major promastigotes, resazurin fluorescence viability; at 10 µM; active compounds read high.
Take `N#Cc1ccc(Cn2cc(C(=O)c3ccco3)c3ccccc32)cc1`: the inhibition is 93.3% (active).

On to `CCOC(=O)C(O)(c1ccc(N=Cc2ccccc2O)c(C)c1)C(F)(F)F` (stereo unspecified), for which the inhibition was -7.14%.

Regarding `CN1CCN(C(=S)SCC(=O)Nc2ccc(Cl)cc2C(=O)c2ccccc2)CC1`, the inhibition was 8.25%.

As for `C=CCN1C(=O)C2(C(C(=O)OCC)=C(N)Oc3c2c(=O)oc2ccccc32)c2ccccc21` (stereo unspecified), the inhibition is -6.93%.

As to `C=CCN(CC=C)C(=O)Nc1ccc(OCC)cc1`, the inhibition is -9.24%.

With `CCOC(=O)C1(Cc2ccc(Cl)cc2)CCN(C(C)CCn2cccn2)CC1` (stereo unspecified), the inhibition is 80.9% (active).

As for `CCC(=NCCc1ccccc1)c1c(O)n(C2CCCCC2)c(=O)[nH]c1=O`, the inhibition is 21%.

`COC(=O)N1C(c2ccccc2)C1c1ccccc1` (stereo unspecified): the inhibition was -7.32%.

As to `C[C@@]1([C@@H](NP(=O)(c2ccccc2)c2ccccc2)c2ccccc2)C[C@H]1CCO`, the inhibition was -1.91%.

Consider `CC(C)Oc1cccc(C(=O)C2CCCN(C3CCOCC3)C2)c1` (stereo unspecified), for which the inhibition was 93.2% (active).

With `OC(Cn1c2ccccc2c2ccccc21)C[n+]1ccccc1` (stereo unspecified), the inhibition is 1.49%.

In the case of `OC1/C(=C/c2ccc(C(F)(F)F)cc2)N2CCC1CC2` (stereo unspecified), the inhibition is 0.72%.

Regarding `CCCOC(=O)C1C2c3ccccc3C(c3ccccc32)C1C(=O)O` (stereo unspecified), the inhibition is -5.51%.

For the compound `CN1CCN(c2cc(N3CCNCC3)ccc2[N+](=O)[O-])CC1`, the inhibition was 44%.

With `CN1CCC(N(C)Cc2cccnc2)CC1`, the inhibition is -2.3%.

As to `Cc1cc(/C=C2/C(=O)NC(=O)N(Cc3ccco3)C2=O)c(C)n1-c1ccc(C(=O)O)cc1`, the inhibition is -6.68%.

For `CCOC(=O)C(O)(c1ccc(NC(=O)c2ccco2)c(OC)c1)C(F)(F)F` (stereo unspecified), the inhibition was 73.8% (active).

On to `COc1ccccc1N=Nc1c(O)[nH]c(=S)[nH]c1=O`, for which the inhibition was -4.5%.

Regarding `O=C(Nc1cccc(OC(=O)N2CCCCC2)c1)N1CCOCC1`, the inhibition was 0.65%.

For `Cc1cccc(N2C(=O)NC(=O)/C(=C\c3cnn(-c4ccccc4)c3)C2=O)c1`, the inhibition is -2.18%.

Take `CCN(N=Nc1nonc1OC)c1nonc1OC`: the inhibition is 0.16%.

Take `CN(C)C(=O)Oc1cc(=O)n2c3c(cccc13)CCC2`: the inhibition was 23.7%.

As for `CC1=CC(=Cc2sc3ccccc3[n+]2C)C=C(C)O1`, the inhibition is 100% (active).

With `NC(=O)Cn1cc(C(=O)c2ccccc2F)c2ccccc21`, the inhibition was -6.3%.

On to `CC(c1ccccc1)(c1ccccc1)c1ccncc1`, for which the inhibition was 19.2%.

Regarding `CN(C)P(=S)(Nc1ccccc1)C(Cl)(Cl)Cl` (stereo unspecified), the inhibition is 28.1%.

With `COc1ccc(C2N3CC(C)(C)CN23)cc1` (stereo unspecified), the inhibition is -5.78%.

Regarding `O=C(Cc1ccccc1[N+](=O)[O-])N1CCN(Cc2ccc3c(c2)OCO3)CC1`, the inhibition is 48%.

As to `O=c1[nH]c(=S)n(C2CC2)c(O)c1/C=N/N1CCOCC1`, the inhibition is -5.26%.

For `N=c1ccccn1Cc1ccccc1`, the inhibition was -0.35%.

With `O=C(CN1CCCCC1)Nc1ccc(Br)cc1C(=O)c1ccccc1Cl`, the inhibition was 11.2%.

For `CCOC(=O)c1c(N)n(Cc2ccccc2)c2nc3ccccc3nc12`, the inhibition was 100% (active).

Consider `N#CC1=C(N)Oc2c(c(=O)oc3ccccc23)C1c1ccccc1OC(=O)c1cccs1` (stereo unspecified), for which the inhibition is 8.6%.

For the compound `O=c1c2ccccc2nc(-c2ccccc2)n1-c1ccccn1`, the inhibition was -4.66%.

Regarding `COc1cc(-n2c(=S)[nH]c3ccc(C)cc3c2=O)c(Cl)cc1Cl`, the inhibition is 43.6%.

`COc1ccc(NC(=O)c2cn(CCC#N)nc2-c2ccc([N+](=O)[O-])cc2)cc1`: the inhibition is -5.27%.

Consider `Cc1ccnc(-n2c(C)cc(/C=C3\C(=O)NC(=S)N(C)C3=O)c2C)c1`, for which the inhibition was 70% (active).

With `Cc1ccccc1N1C(=O)NC(=O)/C(=C\c2cc(C)n(C)c2C)C1=O`, the inhibition was 2.98%.

For `c1cncc(CNCCc2c[nH]c3ccccc23)c1`, the inhibition is 22.7%.

`CN(C)C(=O)Oc1ccc(OCc2cccc[n+]2C)cc1`: the inhibition is -6.21%.

Consider `O=C1NC(=O)N(c2ccc(F)cc2)C(=O)/C1=C/c1ccc2c(c1)CCCN2Cc1ccccc1`, for which the inhibition is 7.8%.

Regarding `CCCCC(=O)N/N=C/c1c(O)n(CC)c(=S)n(CC)c1=O`, the inhibition was -5.9%.

As for `COc1ccccc1N=C1SCCCN1C`, the inhibition is -5.49%.

For `CCC(=O)CC(c1ccc([N+](=O)[O-])cc1)c1c(O)c2ccccc2oc1=O` (stereo unspecified), the inhibition was -15.5%.

For `O=C(OCCN1CCOCC1)C1(c2ccccc2)CCCC1`, the inhibition was 1.57%.

Turning to `COc1ccc(NC(=O)N2CCC3(CC2)OCCO3)c(OC)c1`, the inhibition was -0.24%.

As for `CCCn1c(C(=O)c2ccccc2OC)nc2ccccc21`, the inhibition is 15%.

With `Cc1nc2ccccn2c1P(=S)(N1CCCCC1)N1CCCCC1`, the inhibition is 97.4% (active).

Take `O=C(C1CC(=O)N(C2CCCC2)C1)N1CCC2(CC1)OCCO2` (stereo unspecified): the inhibition was -6.1%.

Turning to `Cc1ccc(-n2c(-c3ccc([N+](=O)[O-])cc3)nc3ccccc3c2=O)cc1`, the inhibition was 0.86%.

Turning to `CCN(CC)c1ccc([N+](=O)[O-])c2cccnc12`, the inhibition is 9.8%.

In the case of `O=C(COc1ccc2ccccc2c1)N1CCN(Cc2ccncc2)CC1`, the inhibition is 44.3%.

As to `CC[N+]1(C)CCCC(OC(=O)C(O)(c2ccccc2)c2ccccc2)C1` (stereo unspecified), the inhibition was -2.17%.

As to `CN(C)C(=O)NC(O)C(Cl)(Cl)Cl` (stereo unspecified), the inhibition is -1.83%.

For `OCC#CC[N+]1(CC#Cc2ccccc2)CCCC1`, the inhibition is -1.69%.

As for `Cc1cccc(-n2c(O)c(C=NC34CN5CN(CN(C5)C3)C4)c(=O)[nH]c2=O)c1`, the inhibition was -14.4%.

Consider `CCNc1nc2[nH]c(=O)c3c(c2s1)OC(N)=C(C#N)C3c1cccs1` (stereo unspecified), for which the inhibition is 56.6% (active).

In the case of `Cc1nc2ccc(N3CCN(C)CC3)cc2nc1C`, the inhibition is 3.66%.

Consider `CC(C(=O)Nc1ccc(Cl)cc1Cl)N1CC=C(c2ccccc2)CC1` (stereo unspecified), for which the inhibition was -2.71%.

Consider `Cc1ccc(-c2nn(CCC#N)cc2C(=O)O)cc1C`, for which the inhibition is -5.5%.

With `CCOC(=O)c1c(N)n(CCN2CCOCC2)c2nc3ccccc3nc12`, the inhibition was 24.6%.

As to `CC(C)N(CC#CCC1(O)c2ccccc2-c2ccccc21)C(C)C`, the inhibition was 2.06%.

Regarding `CN(C)CC1CCCCC1OC(=O)c1ccc(Cl)c(Cl)c1` (stereo unspecified), the inhibition is 56.1% (active).

As for `CN(C)c1ccc(/C=C2\CC3C4CC=C5CC(O)CCC5(C)C4CCC3(C)C2=O)cc1` (stereo unspecified), the inhibition was 37%.

On to `O=c1[nH]c(=O)n(-c2ccccc2)c(O)c1C=NC12CN3CN(CN(C3)C1)C2`, for which the inhibition is -6.09%.

Turning to `CN1CCN(C(=O)COc2ccc(C(C)(C)C)cc2Br)CC1`, the inhibition is 59.9% (active).

For `O=C(COC(=O)c1ccccc1)Nc1ccc(Cl)cc1C(=O)c1ccccc1`, the inhibition was -3.5%.

In the case of `CCc1nnc(NS(=O)(=O)c2ccc(N=Cc3c(O)n(-c4ccccc4)c(=O)[nH]c3=O)cc2)s1`, the inhibition is -1.81%.

`CC(C)CN1CCN(Cc2ccccc2C(F)(F)F)CC1CCO` (stereo unspecified): the inhibition was 1.28%.

Regarding `CN(C)c1nc(N(C)C)nc(N(C#N)CCCl)n1`, the inhibition is -4.48%.

Regarding `O=C(NC(c1ccc(Cl)cc1)P(=O)(Oc1ccccc1)Oc1ccccc1)OCc1ccccc1` (stereo unspecified), the inhibition was 10.2%.

`Cc1cc(C=C2C(=O)NC(=O)NC2=O)c(C)n1-c1ccncc1`: the inhibition was 0.48%.

As for `O=C(CCN1CCCCC1)NCC(=O)Nc1ccc(Br)cc1C(=O)c1ccccc1`, the inhibition is 91.4% (active).

As for `CC1CCCCN1Cc1cccnc1` (stereo unspecified), the inhibition was -6.9%.

Turning to `c1ccc2sc(C3CCCNC3)nc2c1` (stereo unspecified), the inhibition is 31.9%.

Take `COc1ccc(-c2nn(CCC#N)cc2C(=O)O)cc1`: the inhibition was -0.84%.

As for `O=C(Cn1c(=O)n(CC2CS2)c2ccccc21)N1CCCCC1` (stereo unspecified), the inhibition is 2.59%.

Consider `CC(C)c1ccc(OCC(=O)N2CCN(C)CC2)c(Br)c1`, for which the inhibition was 37.9%.

Turning to `COc1ccccc1N1CCN(C(CNC(=O)Oc2ccccc2)c2cccnc2)CC1` (stereo unspecified), the inhibition is 90.8% (active).

`O=[N+]([O-])c1ccc(C2C3C(c4ccccc4)=NC4(CCCCC4)N32)cc1` (stereo unspecified): the inhibition is 19.8%.

`Cc1cccc(OP(=O)(Oc2cccc(C)c2)OC(c2ccccc2)C(F)(F)F)c1` (stereo unspecified): the inhibition is 57.8% (active).

On to `Fc1ccc(N2CCN(Cc3ccc4c(c3)OCO4)CC2)cc1`, for which the inhibition was 44.5%.

Turning to `Cc1ccc(-c2cc(C(=O)N3CCC4(CC3)OCCO4)no2)cc1`, the inhibition was 3.46%.

Turning to `COC(=O)COc1cc(C)cc2oc(=O)c3c(c12)CCCC3`, the inhibition was -6.35%.

Consider `O=C1/C(=C\c2ccc3c(c2)OCO3)N2CCC1CC2`, for which the inhibition is 4.04%.

In the case of `CCOCCc1c(O)[nH]c(=S)[nH]c1=O`, the inhibition is -2.27%.

As for `CN1CCN(Cc2ccc(OC(F)(F)F)cc2)CC1`, the inhibition is 90.4% (active).

As for `Cc1ccc(-n2c(C)cc(/C=C3\C(=O)NC(=O)N(C)C3=O)c2C)cc1C`, the inhibition is 58% (active).

On to `O=C(NCC(c1cccnc1)N1CCN(c2ccccc2)CC1)Oc1ccccc1` (stereo unspecified), for which the inhibition is 86.7% (active).

For `COc1ccc(CN2C(=O)NC(=O)/C(=C\c3ccc(OC)c(OC)c3OC)C2=O)cc1`, the inhibition is -6.27%.

For `COc1cccc(N2C(=O)NC(=O)/C(=C\c3ccc([N+](=O)[O-])s3)C2=O)c1`, the inhibition was 93.6% (active).

Turning to `CC(C)(C)[C@]1(O)C[C@@H]2OC(=O)C[C@@]23C(=O)O[C@@H]2OC(=O)[C@H](O)[C@]213`, the inhibition was -6.51%.

For `O=C(Cc1ccccc1)N1CCN(C2CCCCCC2)CC1`, the inhibition was 64.8% (active).

Consider `COP(=O)(OC)C(NC(=O)c1ccc(C)cc1)C(Cl)(Cl)Cl` (stereo unspecified), for which the inhibition is -7.25%.

On to `COC(=O)C(O)(c1ccc(NC(=O)c2ccco2)c(OC)c1)C(F)(F)F` (stereo unspecified), for which the inhibition is -2.15%.

With `COc1ccc(CN2CCN(c3ccccc3F)CC2)c(OC)c1`, the inhibition is 9.36%.
